Results published in ChEMBL document CHEMBL2218924, “A broad activity screen in support of a chemogenomic map for kinase signalling research and drug discovery” (Biochem J, 2013).

These compounds were tested against T1, cGMP-dependent protein kinase 1 (Homo sapiens) (UniProt Q13976). Conditions: at 10 µM.
T1 sequence (whole entry): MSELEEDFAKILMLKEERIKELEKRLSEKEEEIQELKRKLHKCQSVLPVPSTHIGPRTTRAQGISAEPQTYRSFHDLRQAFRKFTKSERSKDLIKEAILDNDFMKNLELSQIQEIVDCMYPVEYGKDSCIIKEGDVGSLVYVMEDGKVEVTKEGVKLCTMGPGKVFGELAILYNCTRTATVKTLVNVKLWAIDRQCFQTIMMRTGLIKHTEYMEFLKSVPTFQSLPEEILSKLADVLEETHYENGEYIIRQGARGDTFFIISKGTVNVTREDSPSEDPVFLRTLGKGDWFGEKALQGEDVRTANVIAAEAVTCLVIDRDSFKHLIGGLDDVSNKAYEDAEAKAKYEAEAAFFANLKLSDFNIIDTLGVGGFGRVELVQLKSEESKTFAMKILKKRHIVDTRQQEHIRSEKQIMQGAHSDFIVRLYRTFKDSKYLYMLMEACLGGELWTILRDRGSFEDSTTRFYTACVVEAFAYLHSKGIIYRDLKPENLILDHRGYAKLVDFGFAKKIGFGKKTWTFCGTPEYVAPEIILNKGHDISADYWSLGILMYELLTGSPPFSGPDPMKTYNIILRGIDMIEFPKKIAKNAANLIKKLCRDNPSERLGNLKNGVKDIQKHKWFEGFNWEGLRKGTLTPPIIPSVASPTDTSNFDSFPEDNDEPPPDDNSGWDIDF

Row | Compound | residual activity [%]
1 | Nc1n[nH]c2nc3ccccc3nc12 | 59
2 | CCCC(=O)Oc1ccc2[nH]c(C(=O)c3cc4ccccc4[nH]3)cc2c1 | 78
3 | CC(C)[C@H](CO)Nc1nc(Nc2cc(N)cc(Cl)c2)c2ncn(C(C)C)c2n1 | 80
4 | O=C(c1ccccc1)c1ccc(N2CCOCC2)cc1O | 80
5 | COc1cc2nccc(Oc3ccc(NC(=S)NC(=O)c4ccccc4C)cc3)c2cc1OC | 66
6 | O=S(=O)(c1cccc2cnccc12)N1CCCNCC1 | 15
7 | O=C1NC(=O)C(c2c[nH]c3ccccc23)=C1c1c[nH]c2ccccc12 | 28
8 | Nc1ncnc2c1c(-c1ccc(Oc3ccccc3)cc1)cn2C1CCCC1 | 72
9 | N#Cc1c(NC(=O)c2cccc3ccccc23)sc2c1CCCC2 | 87
10 | O=C1C(Cl)=C(N2C(=O)CCC2=O)C(=O)c2ccccc21 | 88
11 | O=C1NC(=O)c2c1c1c3ccccc3[nH]c1n1cncc21 | 70
12 | CSc1nc(-c2ccc(F)cc2)c(-c2ccnc(NC(C)c3ccccc3)c2)[nH]1 (stereo not drawn) | 84
13 | CC(C)c1nn(-c2c(Cl)cccc2Cl)c2nc(Cc3ccc(OCCO)cc3)[nH]c(=O)c12 | 48
14 | COc1ccc2c(c1)c(C1=C(c3c[nH]c4ccccc34)C(=O)NC1=O)cn2CCCN(C)C | 22
15 | O=c1cc(N2CCOCC2)oc2c1ccc1ccccc12 | 99
16 | O=c1cc(N2CCNCC2)oc2c(-c3ccccc3)cccc12 | 81
17 | Nc1ncnc2[nH]nc(Nc3ccc(F)cc3)c12 | 79
18 | NC(=O)Nc1sc(-c2ccc(F)cc2)cc1C(N)=O | 43
19 | O=C(O)/C=C/c1cc(Br)c(Br)c(Br)c1Br | 32
20 | O=C1Nc2ccc(Cl)cc2/C1=C/c1cc(Cl)c(O)c(Cl)c1 | 44
21 | CC(C)(C)n1nc(Cc2cccc3ccccc23)c2c(N)ncnc21 | 95
22 | O=C1Cc2c([nH]c3ccc(Br)cc23)-c2ccccc2N1 | 74
23 | NC(=O)c1ccc(-c2nc(-c3ccc4c(c3)OCCO4)c(-c3ccccn3)[nH]2)cc1 | 63
24 | O=S(=O)(NCCNC/C=C/c1ccc(Br)cc1)c1cccc2cnccc12 | 4

What follows are compounds tested against T2, MAP kinase-activated protein kinase 5 (Homo sapiens) (UniProt Q8IW41). Conditions: at 1 µM.
T2 sequence (whole entry): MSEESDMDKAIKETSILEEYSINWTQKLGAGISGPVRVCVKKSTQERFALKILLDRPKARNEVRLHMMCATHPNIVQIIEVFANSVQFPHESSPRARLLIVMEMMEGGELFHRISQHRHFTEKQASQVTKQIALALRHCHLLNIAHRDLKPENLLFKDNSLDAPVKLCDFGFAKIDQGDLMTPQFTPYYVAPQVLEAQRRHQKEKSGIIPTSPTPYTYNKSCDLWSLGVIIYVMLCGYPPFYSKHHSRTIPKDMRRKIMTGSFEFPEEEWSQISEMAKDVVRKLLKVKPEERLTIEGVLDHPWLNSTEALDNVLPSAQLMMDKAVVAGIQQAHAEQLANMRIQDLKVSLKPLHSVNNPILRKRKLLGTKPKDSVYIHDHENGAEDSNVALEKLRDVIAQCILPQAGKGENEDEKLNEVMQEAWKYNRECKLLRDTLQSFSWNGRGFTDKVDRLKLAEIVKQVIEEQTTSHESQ

Row | Compound | residual activity [%]
25 | Nc1n[nH]c2nc3ccccc3nc12 | 95
26 | CCCC(=O)Oc1ccc2[nH]c(C(=O)c3cc4ccccc4[nH]3)cc2c1 | 72
27 | CC(C)[C@H](CO)Nc1nc(Nc2cc(N)cc(Cl)c2)c2ncn(C(C)C)c2n1 | 92
28 | O=C(c1ccccc1)c1ccc(N2CCOCC2)cc1O | 99
29 | COc1cc2nccc(Oc3ccc(NC(=S)NC(=O)c4ccccc4C)cc3)c2cc1OC | 70
30 | O=C1NC(=O)C(c2c[nH]c3ccccc23)=C1c1c[nH]c2ccccc12 | 98
31 | Nc1ncnc2c1c(-c1ccc(Oc3ccccc3)cc1)cn2C1CCCC1 | 90
32 | N#Cc1c(NC(=O)c2cccc3ccccc23)sc2c1CCCC2 | 87
33 | Nc1ncnc2c1cnn2-c1ccccc1 | 94
34 | Nc1nccc(-c2c(-c3ccc(F)cc3)ncn2C2CCNCC2)n1 | 118
35 | O=C1NC(=O)c2c1c1c3ccccc3[nH]c1n1cncc21 | 97
36 | O=c1cc(N2CCOCC2)oc2c1ccc1ccccc12 | 28
37 | COc1cc2c(cc1OC)-c1n[nH]c(Nc3cccc(F)c3)c1C2 | 47
38 | O=c1cc(N2CCNCC2)oc2c(-c3ccccc3)cccc12 | 93
39 | Nc1ncnc2[nH]nc(Nc3ccc(F)cc3)c12 | 109
40 | NC(=O)Nc1sc(-c2ccc(F)cc2)cc1C(N)=O | 96
41 | O=C(O)/C=C/c1cc(Br)c(Br)c(Br)c1Br | 83
42 | O=C1Nc2ccc(Cl)cc2/C1=C/c1cc(Cl)c(O)c(Cl)c1 | 95
43 | CC(C)(C)n1nc(Cc2cccc3ccccc23)c2c(N)ncnc21 | 75
44 | O=C1Cc2c([nH]c3ccc(Br)cc23)-c2ccccc2N1 | 97
45 | COc1cc2nccc(Oc3ccc(NC(=O)Nc4cc(C)on4)c(Cl)c3)c2cc1OC | 99

What follows are compounds tested against T2, MAP kinase-activated protein kinase 5 (Homo sapiens). Conditions: at 10 µM.

Row | Compound | residual activity [%]
46 | CCCC(=O)Oc1ccc2[nH]c(C(=O)c3cc4ccccc4[nH]3)cc2c1 | 44
47 | CC(C)[C@H](CO)Nc1nc(Nc2cc(N)cc(Cl)c2)c2ncn(C(C)C)c2n1 | 56
48 | O=C(c1ccccc1)c1ccc(N2CCOCC2)cc1O | 74
49 | COc1cc2nccc(Oc3ccc(NC(=S)NC(=O)c4ccccc4C)cc3)c2cc1OC | 79
50 | O=C1NC(=O)C(c2c[nH]c3ccccc23)=C1c1c[nH]c2ccccc12 | 48
51 | Nc1ncnc2c1c(-c1ccc(Oc3ccccc3)cc1)cn2C1CCCC1 | 46
52 | N#Cc1c(NC(=O)c2cccc3ccccc23)sc2c1CCCC2 | 93
53 | O=C1C(Cl)=C(N2C(=O)CCC2=O)C(=O)c2ccccc21 | 98
54 | Nc1nccc(-c2c(-c3ccc(F)cc3)ncn2C2CCNCC2)n1 | 112
55 | O=C1NC(=O)c2c1c1c3ccccc3[nH]c1n1cncc21 | 71
56 | CC(C)c1nn(-c2c(Cl)cccc2Cl)c2nc(Cc3ccc(OCCO)cc3)[nH]c(=O)c12 | 73
57 | O=C1NC(=O)C(c2cn(CCCn3ccnc3)c3ccccc23)=C1Nc1ccccc1 | 59
58 | O=c1cc(N2CCOCC2)oc2c1ccc1ccccc12 | 42
59 | COc1cc2c(cc1OC)-c1n[nH]c(Nc3cccc(F)c3)c1C2 | 65
60 | O=c1cc(N2CCNCC2)oc2c(-c3ccccc3)cccc12 | 99
61 | Nc1ncnc2[nH]nc(Nc3ccc(F)cc3)c12 | 91
62 | NC(=O)Nc1sc(-c2ccc(F)cc2)cc1C(N)=O | 58
63 | O=C(O)/C=C/c1cc(Br)c(Br)c(Br)c1Br | 28
64 | O=C1Nc2ccc(Cl)cc2/C1=C/c1cc(Cl)c(O)c(Cl)c1 | 17
65 | CC(C)(C)n1nc(Cc2cccc3ccccc23)c2c(N)ncnc21 | 33
66 | O=C1Cc2c([nH]c3ccc(Br)cc23)-c2ccccc2N1 | 70
67 | COc1cc2nccc(Oc3ccc(NC(=O)Nc4cc(C)on4)c(Cl)c3)c2cc1OC | 70
68 | NC(=O)c1ccc(-c2nc(-c3ccc4c(c3)OCCO4)c(-c3ccccn3)[nH]2)cc1 | 89
